Experimental findings from PubChem BioAssay AID624330 (Southern Research Specialized Biocontainment Screening …, 2012) are described below.

About 2,100 (0.62%) of roughly 340,000 compounds were called active.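 Rule for the calls: active = first-screen hits whose inhibition reached a set limit at any dose in the follow-up dose series; inconclusive = inhibition above the set first-screen limit but never retested; inactive = the rest.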 These entries were drawn from the full list. Entries with a potency or affinity are not part of this list.

Broadly, the inhibition is the drop in the measured response relative to a control, in per cent.

Chain of Rac GTPase-activating protein 1 (Homo sapiens) (Q9H0H5 whole entry, looked up): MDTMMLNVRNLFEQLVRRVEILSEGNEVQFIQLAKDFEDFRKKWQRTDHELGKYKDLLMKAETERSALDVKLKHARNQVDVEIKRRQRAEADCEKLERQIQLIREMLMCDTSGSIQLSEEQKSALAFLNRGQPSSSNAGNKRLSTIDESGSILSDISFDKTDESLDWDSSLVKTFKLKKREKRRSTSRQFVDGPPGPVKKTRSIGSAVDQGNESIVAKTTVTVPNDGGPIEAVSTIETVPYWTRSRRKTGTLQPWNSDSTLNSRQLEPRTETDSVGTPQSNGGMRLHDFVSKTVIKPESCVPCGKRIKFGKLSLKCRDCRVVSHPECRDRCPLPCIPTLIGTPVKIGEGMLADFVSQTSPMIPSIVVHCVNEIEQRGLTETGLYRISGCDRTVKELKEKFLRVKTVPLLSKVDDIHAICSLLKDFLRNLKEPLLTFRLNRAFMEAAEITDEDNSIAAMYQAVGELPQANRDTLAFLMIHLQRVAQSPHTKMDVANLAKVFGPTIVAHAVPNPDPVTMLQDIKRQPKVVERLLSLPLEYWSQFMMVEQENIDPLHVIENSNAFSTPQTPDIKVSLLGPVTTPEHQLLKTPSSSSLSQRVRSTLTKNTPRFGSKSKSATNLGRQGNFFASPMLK

The test has as its target Rac GTPase-activating protein 1 (Homo sapiens) (UniProt Q9H0H5). As to the kind of experiment: MgcRacGAP GTPase-activating activity inhibitors, confirmation, biochemical, ADP Hunter fluorescence, primary and confirmatory (AID 624330).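 Note: fluorescence reports GDP produced by GAP-driven GTP hydrolysis.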 To be noted: MgcRacGAP-stimulated Rac1 GTP hydrolysis, at 30 µM, hits give high values, GST-tagged Rac1 F28L mutant substrate.
For the compound `COC(=O)c1cn(Cc2ccccn2)c(=O)c2ccccc12`, the inhibition was 1.41% (inactive).

As to `O=C(Nc1ccc(N2CCN(C(=O)c3ccccc3)CC2)cc1)c1cccnc1`, the inhibition was 4.32% (inactive).

Turning to `CCn1cc(C(=O)OCC(=O)Nc2ccc(C(C)C)cc2)c(=O)c2ccc(C)nc21`, the inhibition is 3.76% (inactive).

Turning to `CC(Sc1nnnn1-c1ccc(O)cc1)C(=O)NNC(=O)c1ccc(F)cc1` (configuration not stated), the inhibition was 2.11% (inactive).

As to `O=C(NCCN1C(=O)S/C(=C/c2ccccc2)C1=O)C1CC(=O)N(Cc2ccccc2)C1` (configuration not stated), the inhibition was 7.02% (inactive).

For the compound `Cc1c(C)n(CC(O)CNc2ccccc2)c2ccccc12` (configuration not stated), the inhibition is 20.8% (inactive).

Take `Cc1c(C)n(CC(O)CNCCO)c2ccccc12` (configuration not stated): the inhibition is 18.2% (inactive).

In the case of `CN1CC(=O)N/C1=N\C(=O)Nc1ccc2c(c1)N(C)C(=O)CS2`, the inhibition is 2.74% (inactive).

Regarding `COc1cc(/C=C/C(=O)OCC(=O)NC(=O)NC(C)C)cc(OC)c1OC`, the inhibition is 6.89% (inactive).

Take `COc1cc(/C=C/C(=O)OCC(=O)NC(=O)NC(C)(C)C)cc(OC)c1OC`: the inhibition was 8.1% (inactive).

For `COc1ccc(/C=C/C(=O)OCC(=O)NC(=O)NC(C)(C)C)cc1`, the inhibition was 2.69% (inactive).

Take `COc1cc(/C=C/C(=O)OCC(=O)NC(=O)NC(C)C)ccc1OCC#N`: the inhibition is 0.8% (inactive).

On to `O=C1c2ccccc2NC(c2ccc([N+](=O)[O-])cc2)N1O` (configuration not stated), for which the inhibition was 4.29% (inactive).

`O=S(=O)(Nc1cccc(S(=O)(=O)N2CCOCC2)c1)c1ccc(Cl)s1`: the inhibition is -0.61% (inactive).

On to `CCc1nc2sccc2c(=O)n1N`, for which the inhibition is -1.25% (inactive).

Regarding `O=C(CNC(=O)c1ccccc1)NCCc1ccc(O)c(O)c1`, the inhibition was 10.9% (inactive).

As for `CCN(Cc1ccncc1)Cc1cn[nH]c1-c1ccc(OC)cc1F`, the inhibition was -2.02% (inactive).

With `CCN(Cc1ccncc1)Cc1ccc(Br)cc1`, the inhibition is 28% (inactive).

With `CCN(Cc1ccccc1)Cc1ccc(OCc2ccccc2)c(OC)c1`, the inhibition is 10.8% (inactive).

As for `COc1ccc(CNCc2ccncc2)c(OC)c1`, the inhibition was 5.34% (inactive).

Take `COc1ccc(NC(=O)C2CCN(S(=O)(=O)c3c(C)noc3C)CC2)cc1`: the inhibition is 8.66% (inactive).

As for `Cc1cc(C)n2nc(CC(=O)NNC(=O)COc3cccc(C)c3C)nc2n1`, the inhibition was -3.96% (inactive).

On to `CCCCOCCCNC(=O)c1ccc(OC)cc1`, for which the inhibition is 4.46% (inactive).

For the compound `Cc1cc(Cl)ccc1N(CC(=O)N(C)Cc1ccccc1)S(C)(=O)=O`, the inhibition is 18.6% (inactive).

As to `CCC(SC1=N/C(=C/c2ccccc2OC)C(=O)N1c1ccccc1)C(=O)Nc1cc(C)on1` (configuration not stated), the inhibition is 12.8% (inactive).

On to `O=c1[nH]c(SCc2ccccc2)nc2c1cnn2-c1ccc(F)cc1`, for which the inhibition is 14% (inactive).

On to `Cc1cc(C)n2nc(C(=O)OCC(=O)N(C)CC(=O)Nc3ccccc3Cl)nc2n1`, for which the inhibition is 1.5% (inactive).

`CS/C(=N\S(=O)(=O)c1ccccc1)c1ccccc1`: the inhibition was 5.35% (inactive).

For `CC(C)CO/C(=N/S(=O)(=O)c1ccccc1)c1ccccc1`, the inhibition is 5.75% (inactive).

In the case of `COc1cc(/C=N/NC(=O)C2c3ccccc3Oc3ccccc32)ccc1O`, the inhibition was 5.77% (inactive).

For the compound `O=C(N/N=C\c1cccnc1)C1c2ccccc2Oc2ccccc21`, the inhibition was 3.36% (inactive).

On to `Cn1cc(CN2CCC(C(=O)Nc3cccc(-c4cccc(F)c4)c3)CC2)cn1`, for which the inhibition was 5.69% (inactive).

With `c1ccc(NC2=NCCN2CC2CCCCCC2)cc1`, the inhibition was 7.17% (inactive).

Take `O=C(CSc1nnc(-c2cccnc2)o1)Nc1cccc(Cl)c1`: the inhibition is 4.31% (inactive).

In the case of `N#Cc1cccc(NC(=O)CCN2C(=O)C3CCCCC3C2=O)c1` (configuration not stated), the inhibition was -0.53% (inactive).

With `O=C1/C(=C/c2ccc(N3CCCC3)cc2)NC(=S)N1C1CC1`, the inhibition is 27.1% (inactive).

For `O=C1NC(=O)N(c2ccc(Cl)cc2)C(=O)/C1=C/c1ccc2c(c1)CCN2Cc1ccccc1Cl`, the inhibition is 10.3% (inactive).

With `COc1ccc(NC(=O)Nc2ccc3c(c2)C(=O)N([C@H](C)CO)C[C@H](C)[C@@H](CN(C)S(C)(=O)=O)O3)cc1`, the inhibition is 11.1% (inactive).

Regarding `O=S(N1CCCCC1)C12CC3CC(CC(C3)C1)C2` (configuration not stated), the inhibition is -0.65% (inactive).

As for `CSC1=C(C#N)C(=O)NC(c2ccccc2O)S1` (configuration not stated), the inhibition was 25.9% (inactive).

In the case of `COc1cccc(NC2=C(C#N)C(=O)NC(c3cccc(OC)c3O)S2)c1` (configuration not stated), the inhibition was 36.1% (inactive).

For the compound `O=C(CCCN1C(=O)c2ccccc2C1=O)Nc1cccc(S(=O)(=O)NC2=NCCC2)c1`, the inhibition was 9.21% (inactive).

Regarding `Cc1ccc(C)c(NC(=O)COC(=O)CCC(=O)c2cccs2)c1`, the inhibition was -3.89% (inactive).

As to `COc1cccc(CNCc2ccc(C(=O)O)cc2)c1OC`, the inhibition is 1.24% (inactive).

Turning to `Cc1cc(=O)oc(C)c1C(=O)NCCCN1CCN(c2ccccc2F)CC1`, the inhibition is 6.67% (inactive).

In the case of `CCOC(=O)c1[nH]c2ccc(C)cc2c1N=CN(CC)CC`, the inhibition was 17.7% (inactive).

With `CCOC(=O)c1[nH]c2cc(OC)c(OC)cc2c1NC(=O)c1nonc1C`, the inhibition is 9.89% (inactive).

Regarding `CCOC(=O)c1[nH]c2ccc(OC)cc2c1C`, the inhibition was 7.86% (inactive).

`CCOC(=O)c1[nH]c2ccc(C)cc2c1N=C(C)N(C)C`: the inhibition was 9.84% (inactive).

On to `COc1ccc(NC(=O)NNC(=O)c2cc3ccccc3cc2O)cc1`, for which the inhibition was 11.5% (inactive).

As for `NC(=O)C1CCCN(S(=O)(=O)c2ccc3ccccc3c2)C1` (configuration not stated), the inhibition was 2.91% (inactive).

For the compound `Cc1onc(-c2ccccc2)c1-c1n[nH]c(=S)n1-c1ccc(C(=O)O)cc1`, the inhibition was 5.16% (inactive).

Consider `CC(=O)Nc1ccc(S(=O)(=O)N(C)S(=O)(=O)c2ccc(F)cc2)cc1`, for which the inhibition was 10.5% (inactive).

Take `CC(=O)c1cc(CN2CCN(Cc3ccc(C)cc3)C(CCO)C2)cs1` (configuration not stated): the inhibition is 11.3% (inactive).

Take `O=S(=O)(c1ccc2ccccc2c1)N1CCN(CCO)CC1`: the inhibition is 1.28% (inactive).

Turning to `CC(CCN1CCN(c2ccccc2)CC1)c1ccccc1` (configuration not stated), the inhibition is 0.31% (inactive).

As for `O=[N+]([O-])c1ccccc1CN1CCN(Cc2ccc3ccccc3c2)CC1`, the inhibition is 28.3% (inactive).

As for `c1ccc2cc(CN3CCOCC3)ccc2c1`, the inhibition was 1.35% (inactive).

For the compound `CC(CCN1CCOCC1)c1ccccc1` (configuration not stated), the inhibition was 22.5% (inactive).

`CCOC(=O)N1CCN(Cc2ccc3ccccc3c2)CC1`: the inhibition is 28.6% (inactive).

Regarding `CC1c2[nH]c3ccccc3c2CCN1S(C)(=O)=O` (configuration not stated), the inhibition was 1.37% (inactive).

For `Cc1ccc2cc(/C=N/NC(=O)c3ccc(F)cc3)c(Cl)nc2c1`, the inhibition was 5.25% (inactive).

On to `Cc1ccccc1NS(=O)(=O)c1cc(C(=O)Nc2cccc([N+](=O)[O-])c2)ccc1C`, for which the inhibition is 8.26% (inactive).

As to `O=C(Nc1cccc(-c2cccc(Cl)c2)c1)C1CCN(Cc2ccccn2)CC1`, the inhibition was 2.6% (inactive).

On to `CC(NS(=O)(=O)CCNC(=O)c1ccccc1)c1ccccc1` (configuration not stated), for which the inhibition was 4.33% (inactive).

For `CC(=O)Nc1ccc(S(=O)(=O)N[C@@H](C)C(=O)OCC(=O)c2ccc(Br)s2)cc1`, the inhibition was 16.7% (inactive).

`CCn1nnnc1Oc1ccc(Cl)cc1`: the inhibition was 1.61% (inactive).

Turning to `S=c1[nH]nc(-c2cccnc2)n1/N=C/C=C/c1ccco1`, the inhibition is 21.5% (inactive).

Take `Cc1ccc(CN2CCN(/N=C/c3ccc(C(=O)O)cc3)CC2)cc1`: the inhibition was 8.13% (inactive).

`Cc1cc(C)n(-c2nnc(C)n2/N=C/c2ccco2)n1`: the inhibition is 2.53% (inactive).

Regarding `Oc1ccccc1/C=N/n1c2ccccc2c2ccccc21`, the inhibition was 8.39% (inactive).

Consider `C(=N/n1c2ccccc2c2ccccc21)/c1ccco1`, for which the inhibition is 14.3% (inactive).

On to `Cc1nnc(C)n1/N=C/c1ccc(C(=O)O)cc1`, for which the inhibition is 7.46% (inactive).

As for `S=c1[nH]nc(-c2ccccc2)n1/N=C/C=C/c1ccco1`, the inhibition was 30.9% (inactive).

Consider `COc1cccc(/C=N/n2c(SC)nnc2-c2ccccc2)c1O`, for which the inhibition is 22.8% (inactive).

Regarding `NC(=O)COC(=O)c1cccc(S(=O)(=O)N2CCN(c3ccccc3)CC2)c1`, the inhibition was 7.91% (inactive).

As for `Cc1ccc(OCC(=O)NNC(=O)c2ccc(NC(=O)C3CC3)cc2)c(C)c1`, the inhibition is 7.97% (inactive).

With `CC(=O)c1cccc(NS(=O)(=O)c2c(C)n[nH]c2C)c1`, the inhibition is 7.62% (inactive).

Regarding `CC(=O)Nc1ccc2c(c1)N(S(=O)(=O)c1cccs1)CCC2`, the inhibition was 4.49% (inactive).

Consider `CC(C)OCCCNC(=O)c1ccc(CS(=O)(=O)Cc2ccccc2F)o1`, for which the inhibition was 3.97% (inactive).

Turning to `Cc1nc(N2CCN(c3ccccc3)CC2)nc2c1C(=O)CCC2`, the inhibition was 5.63% (inactive).

Regarding `CCN1C(=O)/C(=C/c2c(C)nn(C)c2C)SC1=S`, the inhibition is 0.43% (inactive).

With `O=C(O)c1ccc(Nc2ncnc3ccccc23)cc1`, the inhibition was 7.58% (inactive).

`Cc1cccc(NC(=O)CNC(=O)COC(=O)c2ccco2)c1C`: the inhibition is -0.7% (inactive).

For the compound `c1ccc(C[C@H]2CN=C(Nc3ccccc3)N2CC2CCCCC2)cc1`, the inhibition is 3.05% (inactive).

For `Cc1ccccc1-n1nc(C(=O)O)cc1-c1ccccc1`, the inhibition is 3.4% (inactive).

In the case of `O=C(NCCc1ccccc1)c1ccc(-c2ccccc2Cl)o1`, the inhibition is 5.22% (inactive).

With `Cc1nnc(C)n1/N=C/c1ccccc1`, the inhibition was 6.18% (inactive).

For the compound `Cc1ccc(/C=N/n2c(-c3ccncc3)n[nH]c2=S)cc1`, the inhibition was 5.7% (inactive).

Take `S=c1[nH]nc(-c2cccnc2)n1/N=C/C=C/c1ccccc1`: the inhibition is 5.39% (inactive).

Consider `Cc1nnc(C)n1/N=C/C=C/c1ccccc1`, for which the inhibition was 1.05% (inactive).

Regarding `CC1CCN(C(=O)C2CCN(S(=O)(=O)c3cccs3)CC2)CC1`, the inhibition is 6.45% (inactive).

`CCc1cc(C(=O)N2CCCC(C(=O)c3cccc(OC(C)C)c3)C2)n(C)n1` (configuration not stated): the inhibition was 9.3% (inactive).

On to `N#Cc1ccccc1S(=O)(=O)N1CCN(C(=O)CCc2ccccc2)CC1`, for which the inhibition is 6.33% (inactive).

In the case of `N#Cc1ccccc1S(=O)(=O)N1CCN(C(=O)Cc2n[nH]c(=O)c3ccccc23)CC1`, the inhibition was 1.94% (inactive).

Regarding `COc1ccc2c(CC(=O)N3CCN(S(=O)(=O)c4ccc(F)cc4)CC3)coc2c1`, the inhibition is 1.15% (inactive).

Turning to `Cc1ccc2c(CC(=O)N3CCN(S(=O)(=O)c4ccccc4)CC3)coc2c1`, the inhibition is 5.1% (inactive).
